Screening results deposited in PubChem by several laboratories.
SMARCA2 activ – activators of SMARCA2 function; MG213 cells, MMTV-luciferase reporter, dexamethasone, overnight; activation, % at 9.1 µM; 370,000 compounds, 1% hits; AID 652017; in the data active means activation above about 7.8%;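 further: 0% = vehicle wells and 100% = reference activator wells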
ALR H2O2 inh – inhibitors of human sulfhydryl oxidase ALR; purified ALR, DTT oxidation, H2O2 HRP-luminol luminescence; 290,000 compounds, 3.8% hits; inhibition, % (no concentration beside the values);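 active means mean replicate inhibition above about 79%, with every replicate also reaching it, limit read from the data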
GASC-1 inh – blocks human GASC-1 demethylase activity; Q9H3R0; GST-JMJD2C(1-420) H3K9me3 demethylation, DELFIA europium; inhibition, % at 2.35 µM; 330,000 compounds, 0.069% hits;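 active means more than half of a compound's replicate wells show inhibition beyond 50%, single wells judged on their own value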;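 further: signal counts dimethyl H3K9 product captured on neutravidin plate; 0% = median of DMSO wells and 100% = 0.3 times that DMSO median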
Target sequence (Q9H3R0 1-420 limits assumed): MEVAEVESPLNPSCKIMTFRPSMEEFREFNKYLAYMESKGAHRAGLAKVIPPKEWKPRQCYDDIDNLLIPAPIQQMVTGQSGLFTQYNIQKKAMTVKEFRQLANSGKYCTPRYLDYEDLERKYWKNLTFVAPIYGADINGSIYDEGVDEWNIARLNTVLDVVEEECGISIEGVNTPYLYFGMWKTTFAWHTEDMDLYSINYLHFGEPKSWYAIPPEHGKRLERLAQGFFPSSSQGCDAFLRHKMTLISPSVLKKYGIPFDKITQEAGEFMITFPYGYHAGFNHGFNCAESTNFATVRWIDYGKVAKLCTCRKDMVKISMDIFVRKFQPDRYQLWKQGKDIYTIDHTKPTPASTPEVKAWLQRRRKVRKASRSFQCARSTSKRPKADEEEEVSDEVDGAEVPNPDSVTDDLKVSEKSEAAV
MIN6 prolif – induces beta-cell replication in MIN6 cells | MIN6 cells proliferation, ATPlite luminescence, 48 h; cells starved in 0.2% serum; 100% = growth in 10% serum | proliferation, % at 10 µM | 330,000 compounds, 0.29% hits | AID 2380;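 active means compounds whose signal lies at least 3.5 SD above the mean of all wells on their plate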;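 further: 0% = DMSO-treated cells in low-serum medium and 100% = 10% serum control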
Granule exo inh – blocks lytic granule exocytosis; AID 651702; TALL-104 LAMP-1 surface exposure, flow cytometry; cells stimulated with thapsigargin and PMA; inhibition, % at 10 µM; 360,000 compounds, 0.66% hits;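 active means inhibition above about 55%, limit read from the data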
PfM18AAP inh – PfM18AAP enzyme inhibition; recombinant PfM18AAP, H-Glu-NHMec fluorogenic cleavage; inhibition, % at 7.35 µM; 290,000 compounds, 1.2% hits;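 active means inhibition above the campaign mean inhibition over all tested compounds plus 3 SD, cut at about 28% in these data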;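 further: 0% = plate median of test compound wells and 100% = 2 mM ZnCl2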
* marks the source's active call; other numbers are inactive results. An excerpt weighted towards active compounds, which were near 5.4% of everything screened.

What do the screens show for `CCOc1ccc(NC(=S)N(CCN2CCOCC2)Cc2ccc3c(c2)CCCN3CC)cc1`?
SMARCA2 activ: -0.9; GASC-1 inh: 4.4; MIN6 prolif: -4.5; Granule exo inh: 4.0; PfM18AAP inh: 7.0

What do the screens show for `CNc1c(N)c(=O)oc2ccccc12`?
SMARCA2 activ: 1.2; ALR H2O2 inh: 92.5*; GASC-1 inh: -9.6; MIN6 prolif: 2.3; Granule exo inh: -1.1; PfM18AAP inh: 6.9

Results for COc1cc(SC#N)ccc1N=Cc1c(C)[nH]n(-c2ccc(C)cc2C)c1=O ?
SMARCA2 activ: 4.7; ALR H2O2 inh: 99.1*; GASC-1 inh: 3.0; MIN6 prolif: -4.2; Granule exo inh: 3.0; PfM18AAP inh: -2.4

How did Cc1cc(/C=C2/C(=O)NN(c3ccccc3)C2=O)c(C)n1-c1ccc(O)cc1 do in these assays?
SMARCA2 activ: -4.3; ALR H2O2 inh: 52.1; GASC-1 inh: 0.0; MIN6 prolif: 0.0; Granule exo inh: -1.9; PfM18AAP inh: 5.5

What do the screens show for `COc1cccc(Nc2ccc(N3CCCCC3)cc2)c1OC`?
SMARCA2 activ: 2.1; ALR H2O2 inh: 99.6*; GASC-1 inh: -6.2; MIN6 prolif: -6.7; Granule exo inh: -0.6

How did CCCNC(=S)Nc1cccc(C(F)(F)F)c1 do in these assays?
SMARCA2 activ: -4.1; ALR H2O2 inh: 14.1; GASC-1 inh: -20.5; MIN6 prolif: -3.3; Granule exo inh: -3.2; PfM18AAP inh: -12.9

What do the screens show for `COc1ccc(-c2csc(Nc3ccc(S(=O)(=O)Nc4cc(C)on4)cc3)n2)cc1C`?
SMARCA2 activ: 0.2; ALR H2O2 inh: 98.9*; GASC-1 inh: 8.0; MIN6 prolif: -5.6; Granule exo inh: 6.6; PfM18AAP inh: 6.4

Results for CCCCCN1CCCCC(NC(=O)c2cccc(F)c2)C1=O (configuration not stated) ?
SMARCA2 activ: -1.6

What do the screens show for `COCCCNC(=O)c1ccc(Cn2c(=O)c3ccccc3n(Cc3ccc([N+](=O)[O-])cc3)c2=O)cc1`?
SMARCA2 activ: -2.7

How did COC(=O)[C@]12C[C@H](CC(=O)N3CCSCC3)C(=O)N(CCc3ccc(OC)c(OC)c3)C1=C[C@H](C(C)(C)C)O[C@@H]2C do in these assays?
SMARCA2 activ: -2.1

Results for COC(=O)C(=Cc1ccc(-c2ccsc2C(=O)OC)o1)C(=O)OC ?
SMARCA2 activ: 7.9*; ALR H2O2 inh: 2.4; GASC-1 inh: 2.5; MIN6 prolif: -1.4; Granule exo inh: 51.8; PfM18AAP inh: 3.2

Results for Cc1ccc(Nc2cc(C)nn2-c2nc(C)cc(C)n2)cc1 ?
SMARCA2 activ: -5.1; ALR H2O2 inh: 14.0; GASC-1 inh: -0.4; MIN6 prolif: -2.8; Granule exo inh: 2.4; PfM18AAP inh: -7.3

How did CCCNC(=O)C1(C)CCN(C(=O)c2cccc(C(F)(F)F)c2)C1 (configuration not stated) do in these assays?
SMARCA2 activ: -3.8; Granule exo inh: 0.8

How did Cc1nnc(SCc2ccccc2Cl)n(N)c1=O do in these assays?
SMARCA2 activ: -1.6; ALR H2O2 inh: 22.9; GASC-1 inh: 19.7; MIN6 prolif: -2.1; Granule exo inh: 1.4; PfM18AAP inh: 8.7

Results for C=CCN1C(=O)[C@@H](CC(=O)NCCCC)[C@]2(C(=O)OCC)CCCCC/C=C/12 ?
SMARCA2 activ: -1.5

How did CCN(CC)C(=O)CC[C@@H]1CC[C@]2(CCCN(C(=O)C(C)(C)C)C2)O1 do in these assays?
SMARCA2 activ: 0.6

Results for CC(=O)NC1C(=O)N=C(SCC(=O)Nc2cccc(Cl)c2)NC1=O (configuration not stated) ?
SMARCA2 activ: -1.0; ALR H2O2 inh: 99.2*; GASC-1 inh: -12.1; MIN6 prolif: -2.1; Granule exo inh: 4.0; PfM18AAP inh: 23.8

How did COc1cccc2[nH]c3c(N4CCCCC4)ncnc3c12 do in these assays?
SMARCA2 activ: -0.2; ALR H2O2 inh: -31.6; GASC-1 inh: -11.8; MIN6 prolif: 0.4; Granule exo inh: 69.4*; PfM18AAP inh: 8.7

Results for c1ccc(CCn2nnnc2CN2CCc3ccccc32)cc1 ?
SMARCA2 activ: -1.1; ALR H2O2 inh: 99.4*; GASC-1 inh: 17.3; MIN6 prolif: -0.8; Granule exo inh: -0.9; PfM18AAP inh: 2.7

What do the screens show for `O=C(c1ccc(Cn2cc(Cl)cn2)o1)N1CCN(Cc2ccc3c(c2)OCO3)CC1`?
ALR H2O2 inh: -1.8; GASC-1 inh: 7.4; MIN6 prolif: -2.7; Granule exo inh: 0.3; PfM18AAP inh: 3.3

Results for O=C(NCCc1ccc(F)cc1)c1ccc(Sc2ccccc2Cl)c([N+](=O)[O-])c1 ?
SMARCA2 activ: -4.8
